Records with an inconclusive call do not appear. The source made the active and inactive calls. The call rests on the fitted dose curve; in most records, active means well fitted cell-killing curve with a large enough effect; inconclusive means small, poorly fitted or top-dose-only effect; inactive means flat fitted curve, though single readings scatter.
Assay: HBEC Cell Viability Secondary Assay for qHTS Assay for Epigenetic Modulators
Settings: HBEC normal bronchial cells viability, ATP luminescence, 72 h; series mostly up to 46.1 µM; activity change, negative = viability loss: at the top concentration
Description: NIH Molecular Libraries Screening Centers Network [MLSCN] NIH Chemical Genomics Center [NCGC] MLSCN Grant: 1 X01 MH079860-01 Assay Provider: Elisabeth D. Martinez, University of Texas SW Medical Center NCGC Assay Overview: This secondary assay characterizes selected actives identified in the qHTS of the Locus Derepression (LDR) assay (PubChem AID 1865). The LDR assay detects the derepression of a GFP reporter that is stably integrated in a region of the genome of murine c127i mammary cells that is presumably silenced. Compounds that cause derepression of the locus to express GFP are identified by enumerating GFP positive cells using a laser-scanning microplate cytometer. Selected LDR actives were assayed for killing of HBEC, a patient-derived normal bronchial epithelial line matched to HCC4017 (Pubchem AID XXX), a nonsmall cell lung carcinoma line from the same patient. The HBEC line assays the cytoxicity of test compounds on normal lung cells. Cell viability was measured using a luminescence-based detection reagent that measures cellular ATP levels.
NCGC Assay Protocol Summary HBEC cells were seeded at 125 cells/5 uL/well in white, solid bottom, 1536 well plates (Greiner). After 16-hour incubation at 37deg C and 5% CO2, 23 nL of compound were transferred into the assay plate via a pin tool. Plates were incubated 72 hours at 37deg C and 5% CO2, then 3.5 uL/well CellTiter-Glo(R) (Promega) detection reagent was added, plates were incubated at ambient temperature for 10 minutes and luminescence was measured by a ViewLux (Perkin Elmer) reader. For further details, see Johnson, RL, Huang, W, Jadhav, A, Austin, CP, Inglese, J, Martinez, ED (2008). A quantitative high-throughput screen identifies potential epigenetic modulators of gene expression. Anal Biochem 375: 237-48. […]

| SMILES | Potency | activity change, negative = viability loss |
| --- | --- | --- |
| O=[N+]([O-])/C(C=Nc1ccccc1O)=C\Nc1ccccc1O | 28.1 µM (active) |  |
| COc1nc(Nc2nc3ccccc3c(=O)[nH]2)nc2ccc(C)cc12 | 3.15 µM (active) |  |
| O=C(N/N=C/c1ccccn1)c1cc(-c2ccc(Cl)cc2)nc2ccccc12 | 7.05 µM (active) |  |
| COc1ccccc1OCC(=O)N/N=C/C=C/c1ccc([N+](=O)[O-])o1 | 9.96 µM (active) |  |
| S=C(Nc1ccccc1)c1ccccn1 |  | -0.455% (inactive) |
| CN(C)S(=O)(=O)c1cccc(NC(=S)N/N=C/c2ccco2)c1 |  | 3.62% (inactive) |
| C(=N\Nc1nc(-c2ccccn2)nc2ccccc12)/c1ccccc1 | 3.15 µM (active) |  |
| NC(=S)N/N=C/c1ncc(C(F)(F)F)cc1Cl | 6.28 µM (active) |  |
| CCOc1ccc(NC(=O)c2nc(S(=O)(=O)Cc3ccccc3F)ncc2Cl)cc1 | 2.23 µM (active) |  |
| CCC(=O)N1CCN(c2ccc(NC(=O)c3ccc([N+](=O)[O-])o3)cc2Cl)CC1 | 0.705 µM (active) |  |
| CCOn1c(=O)c[n+]([O-])c2ccccc21 |  | 3.63% (inactive) |
| COc1ccc2c(C)nc(Nc3nc(-c4ccccc4)cc(=O)[nH]3)nc2c1 | 8.88 µM (active) |  |
| Cc1ccc(/C=[N+](\[O-])c2ccc(N(C)C)cc2)c2nsnc12 | 9.96 µM (active) |  |
| COCCNC(=S)N/N=C(\C)c1ccccc1O |  | -4.12% (inactive) |
| CC1=C/C(=N\NC(=S)Nc2cccnc2)CC(C)(C)C1 | 9.96 µM (active) |  |
| COc1ccc2c(C)cc(SCC(=O)N(C)C3CCS(=O)(=O)C3)nc2c1 (stereo unspecified) |  | -9.91% (inactive) |

| SMILES | Potency | activity change, negative = viability loss |
| --- | --- | --- |
| O=C(NN1C(=O)c2ccccc2NC1c1ccc([N+](=O)[O-])o1)c1ccc([N+](=O)[O-])cc1 (stereo unspecified) | 3.97 µM (active) |  |
| CCCC(=O)N1CCN(c2ccc(NC(=O)c3ccc([N+](=O)[O-])o3)cc2Cl)CC1 | 0.705 µM (active) |  |
| COc1cccc(/C=N/Nc2nc(Nc3ccccc3)nc(-n3nc(C)cc3C)n2)c1O | 11.2 µM (active) |  |
| CCCCOC(=O)Cn1c2ccc(OC)cc2c2nc3ccccc3nc21 | 14.1 µM (active) |  |
| O=C(CSc1cccc[n+]1[O-])c1ccccc1Br |  | 11.3% (inactive) |
| CCc1nnc(NC(=O)c2cccc(C(=O)Nc3nnc(CC)s3)n2)s1 | 0.705 µM (active) |  |
| O=C1C=C(Nc2ccc(Cl)cc2)C(=O)N1c1ccc(Cl)cc1 |  | -5.04% (inactive) |
| COc1ccc(C(=O)/C=C/Sc2nc3ccccc3o2)cc1 | 3.15 µM (active) |  |
| COc1ccc(NC(=O)CSc2nc3c(oc4ccccc43)c(=O)n2Cc2ccco2)cc1Cl | 7.05 µM (active) |  |
| COc1cccc(N2CCN(S(=O)(=O)c3ccc(-n4cnnn4)cc3)CC2)c1 |  | -18.1% (inactive) |
| Cc1ccc(C(C)C)c(OCc2ccc(C(=O)N/N=C/c3cccc(O)c3O)cc2)c1 | 14.1 µM (active) |  |
| C/C=C/c1ccc(OCC(=O)OCC(=O)NC2CC2)c(OC)c1 |  | -4.48% (inactive) |
| CCN(CC)CCCNC(=O)CSc1c2c(nc3cc(Cl)ccc13)CCCC2 | 19.9 µM (active) |  |
| N=c1n(CC(=O)c2ccc([N+](=O)[O-])cc2)c2ccccc2n1Cc1ccccc1Cl | 11.2 µM (active) |  |
| CC1=NN(c2nc3ccccc3[nH]2)C(=O)C1Cc1ccccc1 (stereo unspecified) | 7.05 µM (active) |  |

From PubChem BioAssay AID493066 (National Center for Advancing Translational Sciences (NCATS), 2011)
